The list is not random: actives were taken first. Their share in the collection is about 2.6%.
PABP1 MLLE inh: inhibitors of PABP1 MLLE–PAM2 peptide binding, primary screen, biochemical, fluorescence polarization, FITC-PAM2, GST-MLLE | Polyadenylate-binding protein 1 (Homo sapiens), P11940 | inhibition, % at 20 µM | 360,000 compounds, 0.36% hits | AID 588489, 2011; in the data active = inhibition above about 35%, passing the limit was not always enough
PHOSPHO1 inh: PubChem AID 1565 | recombinant PHOSPHO1, absorbance phosphatase assay | inhibition, % at 13.3 µM | 290,000 compounds, 1.1% hits | Phosphoethanolamine/phosphocholine phosphatase (Homo sapiens), Q8TCT1; in the data active = inhibition above about 60%
PABP FP inh: PABP poly(A) RNA binding inhibitors, primary screen, biochemical, fluorescence polarization, uHTS; calls only at 35 µM; 290,000 compounds, 1% hits; AID 2014, 2009;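 also: calls also rest on retests at 20 µM and on dose response follow-up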
A3A deaminase: APOBEC3A ssDNA deaminase inhibitors, primary screen, selectivity assay for APOBEC3G inhibitor project, biochemical, FAM/TAMRA oligo cleavage fluorescence | DNA dC->dU-editing enzyme APOBEC-3A (Homo sapiens), P31941 | recombinant A3A, FAM/TAMRA ssDNA deamination fluorescence | inhibition, % at 20 µM | 330,000 compounds, 0.41% hits;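 active = at least 40% inhibition at 20 µM here, with at most 30% in a related deaminase screen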
Target sequence (P31941 whole entry, looked up): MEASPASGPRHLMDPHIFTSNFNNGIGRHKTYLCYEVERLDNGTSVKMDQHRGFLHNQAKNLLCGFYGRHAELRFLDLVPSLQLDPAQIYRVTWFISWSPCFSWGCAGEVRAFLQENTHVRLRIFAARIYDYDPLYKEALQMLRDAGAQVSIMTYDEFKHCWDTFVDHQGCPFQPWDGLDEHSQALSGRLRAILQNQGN
APOBEC3G inh: APOBEC3G DNA deaminase inhibitors, primary screen, biochemical, fluorescence, single-stranded DNA substrate, uHTS. DNA dC->dU-editing enzyme APOBEC-3G (Homo sapiens), Q9HC16. recombinant A3G, ssDNA deamination FAM/TAMRA fluorescence. AID 493012, 2011. inhibition, % at 20 µM. 330,000 compounds, 0.28% hits;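 active = inhibition of at least 40% at 20 µM, with no more than 30% in the related APOBEC3A deaminase screen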
eIF4H FP inh: human eIF4H binding inhibitors, primary screen, translation initiation inhibitor project, biochemical, uHTS, fluorescence polarization; eIF4H fluorescence polarization binding assay; inhibition, % at 35 µM; 290,000 compounds, 0.94% hits;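 also: calls also rest on retests at 20 µM and on dose response follow-up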
Each line names hits and unclear results; the compound was inactive in the other large screens. Unless noted, no rule for the calls is given here.

CSc1nc(NCCOCCO)c2sc3nc(-c4ccco4)c4c(c3c2n1)CCC4	PABP FP inh active, eIF4H FP inh 94
N#Cc1cc2c(nc1SCc1nc3ccccc3[nH]1)CCC2	PHOSPHO1 inh 74.0 (no result: PABP1 MLLE inh)
COc1ccccc1NC(=O)CCCN1C(=O)C2CC=CCC2C1=O (stereo unspecified)	none
Cc1cc(C)n(-c2nc(NCCCO)c3c4c(sc3n2)CCCC4)n1	none
CC(NC(=O)c1cccs1)C(S)c1ccccc1 (stereo unspecified)	PABP1 MLLE inh 43.4 (no result: A3A deaminase, APOBEC3G inh)
N#CC1=C(N)SC(N)=C(C#N)C1c1cccc(O)c1	PABP FP inh active, eIF4H FP inh 74
CC(C)OCCCNc1nc(Cl)nc2c1cnn2C	none (no result: PHOSPHO1 inh, PABP FP inh, A3A deaminase, APOBEC3G inh, eIF4H FP inh)
O=C(Nc1ccc(OCc2ccccc2)cc1)Nc1cccnc1	none (no result: PHOSPHO1 inh)
Cc1ccc(S(=O)(=O)/N=C2/C=C(Sc3ncn[nH]3)C(=O)c3ccccc32)cc1	PABP1 MLLE inh 50, PHOSPHO1 inh 73 (no result: A3A deaminase, APOBEC3G inh)
Cc1ccc(NS(=O)(=O)c2ccc(C)c(C(=O)N3CCOCC3)c2)cc1	none
O=C(Nc1nnc(C2CC2)s1)C1CC(=O)N(c2ccc3c(c2)OCCO3)C1 (stereo unspecified)	PABP FP inh active, eIF4H FP inh 95.5
CC(NS(=O)(=O)c1ccccc1)C(=O)NCc1ccco1 (stereo unspecified)	none
COc1ccc2c3c(cccc13)C(=O)N(O)C2=O	PABP1 MLLE inh 40 (no result: A3A deaminase, APOBEC3G inh)
Cc1ccc(NC(=O)CNC(=O)c2cccs2)nc1	none (no result: PHOSPHO1 inh, PABP FP inh, eIF4H FP inh)
CCOC(=O)/C(C#N)=C/c1cccn1-c1ccc(Cl)cc1	none
CCN(CCO)c1nc(SC)nc2c1sc1nc(-c3ccco3)c3c(c12)CCC3	PABP FP inh active, eIF4H FP inh 85
O=C(c1ccc2c(c1)OCO2)C1CCCN(C(=O)NCc2ccccc2)C1 (stereo unspecified)	PABP FP inh active, eIF4H FP inh 57.6
c1ccc2c(c1)CCCN2Cc1nnnn1CC1CCCO1 (stereo unspecified)	PABP FP inh inconclusive, eIF4H FP inh inconclusive
Cc1cccnc1NCc1ccc(O)c2ncccc12	PHOSPHO1 inh 78
CCN(CC)S(=O)(=O)c1cccc(-c2nnc(SCC(=O)c3cc(C)n(C)c3C)o2)c1	PHOSPHO1 inh 80, PABP FP inh active
CSC1=N/C(=C/c2cccnc2)C(=O)N1Cc1ccccc1	none
O=C(/C=C/c1ccc(Cl)cc1)Nc1ccccc1N1CCOCC1	none
COc1ccc(-c2noc(CNC(=O)c3ccoc3C)n2)cc1OC	none
CCC(Oc1ccccc1)C(=O)Nc1cc(C(F)(F)F)ccc1N1CCOCC1 (stereo unspecified)	none (no result: PHOSPHO1 inh, PABP FP inh, eIF4H FP inh)
CC1(OC(=O)CCc2ccccc2)C(=O)C=C2C=C(c3ccc(C#N)cc3)N(C3CC3)C=C2C1=O (stereo unspecified)	PABP FP inh active
Cc1ccc(S(=O)(=O)N(C)C)cc1-n1c(SCC(=O)N(C)C)nc2ccccc2c1=O	PABP FP inh active, eIF4H FP inh 52
COc1ccc2nc(C(F)(F)Cl)c(C#N)c(N)c2c1	none
COc1ccc(NC(=O)CN(C)S(=O)(=O)c2ccc3[nH]c(=O)oc3c2)cc1	PHOSPHO1 inh 63
O=C(NCCOc1cccc(Cl)c1Cl)c1cc(-n2cnnc2)ccc1Cl	none
CS(=O)(=O)c1ccc(C(=O)NCC(c2ccco2)N2CCCCC2)cc1 (stereo unspecified)	eIF4H FP inh 83.0
CCCc1cc(=O)[nH]c(SCC(=O)NC(=O)OCC)n1	none
Cc1csc(=O)n1CCC(=O)OCC(=O)Nc1cc([N+](=O)[O-])ccc1Cl	none (no result: PHOSPHO1 inh, PABP FP inh, eIF4H FP inh)
CSc1nc(NCc2ccco2)c2sc3nc(C(C)C)c4c(c3c2n1)CC(C)(C)OC4	none
NC(=O)c1sc2nc3c(c(-c4ccco4)c2c1N)CCC3	PABP FP inh active, eIF4H FP inh 97.0

Screening results deposited in PubChem by Sanford-Burnham Center for Chemical Genomics.
